Many of the other results were omitted from the sample, so hits are more common in it than they were.
EZH2 inh: blocks human EZH2/PRC2 H3K27 methylation | Q15910 | DELFIA TRF, 1 h | inhibition, % at 12.5 µM | 57,000 tested, 0.35% active;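 active = mean inhibition of replicates at least 50% and every single replicate also reaching 50%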;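 also: dimethyl H3K27 on biotinylated H3 21-44 peptide detected by antibody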
Target sequence (Q15910 whole entry, looked up): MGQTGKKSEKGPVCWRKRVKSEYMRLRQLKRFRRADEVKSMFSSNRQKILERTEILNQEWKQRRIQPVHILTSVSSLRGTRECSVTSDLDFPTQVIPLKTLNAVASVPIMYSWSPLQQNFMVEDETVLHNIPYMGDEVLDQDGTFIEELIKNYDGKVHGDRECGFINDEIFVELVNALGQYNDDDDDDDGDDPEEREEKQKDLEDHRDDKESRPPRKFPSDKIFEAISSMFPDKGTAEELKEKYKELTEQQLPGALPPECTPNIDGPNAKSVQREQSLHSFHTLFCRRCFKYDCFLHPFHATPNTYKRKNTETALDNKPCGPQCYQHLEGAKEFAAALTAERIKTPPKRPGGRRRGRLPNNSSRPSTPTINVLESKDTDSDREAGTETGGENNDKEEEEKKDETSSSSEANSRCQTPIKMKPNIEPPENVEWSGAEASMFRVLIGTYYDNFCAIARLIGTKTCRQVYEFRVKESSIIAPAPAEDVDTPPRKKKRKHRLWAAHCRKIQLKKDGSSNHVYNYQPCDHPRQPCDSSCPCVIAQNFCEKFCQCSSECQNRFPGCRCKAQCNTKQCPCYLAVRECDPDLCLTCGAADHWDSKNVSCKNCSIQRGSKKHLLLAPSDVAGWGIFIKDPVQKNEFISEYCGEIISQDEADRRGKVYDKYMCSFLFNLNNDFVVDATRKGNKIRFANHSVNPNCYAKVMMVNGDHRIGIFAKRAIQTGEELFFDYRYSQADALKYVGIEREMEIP
Each line names hits and unclear results; the compound was inactive in the other large screens.

COc1ccc(N(C(=O)C2CCCCC2)S(=O)(=O)c2cccc3cccnc23)cc1	none
COc1cc(C2OC[C@@H]3[C@@H](c4cc(OC)c(O)c(OC)c4)OC[C@H]23)cc(OC)c1O (some centres undefined)	none
O=C(CSc1nnc(-c2ccco2)n1-c1cccc2ccccc12)Nc1ccc(C(=O)O)cc1	none
O=C(CSc1nnc(-c2ccc(Cl)cc2)n1-c1ccc(F)cc1)Nc1ccccc1F	none
Cn1ccnc1SCC(=O)N1c2ccccc2C(C)(c2ccc(Cl)cc2)CC1(C)C (centres undefined)	none
Cc1ccccc1C(C#N)C(CC#N)c1ccccc1 (centres undefined)	none
Nc1c(Cl)cc(NC(=O)CCCC(=O)O)cc1Cl	none
COC(=O)CCCCCCC(=O)N/N=C/c1ccc(Oc2ccccc2)cc1	none
CS(=O)(=O)N(CC(=O)Nc1cccc(Cl)c1Cl)c1cccc(F)c1	none
Cc1cc2oc(=O)cc(CN(C)Cc3ccccc3)c2cc1C(C)C	EZH2 inh 50
Cc1cccc(-n2c(N)cc(=O)nc2SCC(=O)Nc2sc3c(c2C#N)CCCCCC3)c1	none
COc1ccc([Si](C)(C)[C@@H]2[C@@H](CC(=O)N3Cc4ccccc4C[C@H]3CO)O[C@]3(C(=O)N(C)c4c(Br)cc(C)cc43)[C@H]2C)cc1	none
Cc1ccc(Nc2nc(N)nc(CN3CCN(C(c4ccccc4)c4ccccc4)CC3)n2)cc1	none
O=C(O)Cc1ccc(NC(=O)CN2C(=O)c3ccccc3C2=O)cc1	none
Cc1nnc(SCC(=O)c2c(C)[nH]c3ccccc23)s1	none
COCCNc1ncnc2c1oc1ccccc12	none
Cc1cc(C)nc(NS(=O)(=O)c2ccc(Nc3nc(-c4ccc(F)cc4)cs3)cc2)n1	EZH2 inh 58.2
O=C(CSc1nc2ccccc2[nH]1)Nc1ccc(Br)cc1Cl	none
CCC1(C)Cc2ccccc2-c2nc3[nH]nc(SCC(=O)Nc4ccc(OC)c(Cl)c4)n3c(=O)c21 (centres undefined)	EZH2 inh 60
CC(C)=CCc1cc(/C=C2\OC(=O)C(c3cc4c(cc3O)OC(C)(C)CC4)C2=O)ccc1O (centres undefined)	EZH2 inh 78
CN(CC(=O)Nc1ccc(Cl)cc1C(F)(F)F)S(=O)(=O)c1ccc(Br)cc1	none
C=C1CCC2C(C)(CO)CCCC2(C)C1CC/C(C)=C/C(=O)O (centres undefined)	none
O=C(COc1ccc(F)cc1)Nc1cc(Cl)ccc1C(=O)O	none
O=C(O)c1c(Sc2ccccc2)c2cc(Cl)ccc2n1Cc1ccc(Cl)cc1	EZH2 inh 63.9
O=C(NO)c1cccc(C(=O)N/N=C/c2ccc(O)c(O)c2)c1	EZH2 inh 94
O=C(CCCCCC(=O)N/N=C/c1ccc(O)cc1O)NO	none
O=C(CSc1nnc(-c2ccccc2O)n1-c1ccccc1)Nc1ccc(N2CCOCC2)cc1	none
CS(=O)(=O)N(CC(=O)Nc1ccc(Cl)c(Cl)c1)c1ccc(Br)cc1	EZH2 inh 55
CO[C@@H](CN(C)S(=O)(=O)c1ccc(C)cc1)[C@@H](C)CN(Cc1ccccc1Cl)[C@@H](C)CO	none
Cc1cccc(C(=O)O)c1NC(=O)C(C)Oc1ccc(Cl)cc1Cl (centres undefined)	none
Clc1nc(NC2CCCCC2)c2cc(Br)ccc2n1	none
O=[N+]([O-])c1cccc(S(=O)(=O)NCCOc2ccccc2-c2ccccc2)c1	EZH2 inh 53
O=C(Cn1ccc([N+](=O)[O-])n1)Nc1ccc(F)c(Cl)c1	none
Cc1ccc(NC(=O)CSc2nnc(-c3ccc(Cl)cc3Cl)n2-c2ccccc2)cc1	none
CCn1c(SCC(=O)Nc2ccc(F)c(F)c2)nnc1-c1ccncc1	none
CC(=O)c1c(C)oc2ccc(N(C(=O)c3ccncc3)S(=O)(=O)c3ccc(F)cc3C)cc12	none
Cc1cc(Br)c(NC(=O)CSc2nccc(=O)[nH]2)cc1C	none
C[C@@H]1O[C@@H](O[C@@H]2[C@@H](O)[C@H](O[C@@H]3[C@@H](O)[C@@H](O)[C@H](O[C@H]4[C@H](OC(=O)[C@]56CCC(C)(C)C[C@H]5C5=CCC7[C@@]8(C)C[C@H](O)[C@H](O[C@@H]9O[C@H](C(=O)O)[C@@H](O)[C@H](O)[C@H]9O)[C@@](C)(CO)C8[C@H](O)C[C@@]7(C)[C@]5(C)C[C@H]6O)O[C@@H](CO)[C@@H]4O)O[C@H]3C)OC[C@H]2O)[C@H](O)[C@H](O)[C@H]1O (some centres undefined)	EZH2 inh 98.9
Cn1c(NCCCN)nc2c1c(=O)n(Cc1ccccc1Cl)c(=O)n2C	none
C[C@H](CO)N1C[C@H](C)[C@H](CN(C)Cc2cccc(F)c2)Oc2cc(-c3ccccc3)ccc2S1(=O)=O	none
CS(=O)(=O)N(CC(=O)Nc1cccc(Cl)c1)c1ccc(Br)cc1	none
CN(CC(=O)O)S(=O)(=O)c1ccc2ccccc2c1	none
COc1ccc(S(=O)(=O)NCCCN2CCOCC2)c(C)c1C	none
COC(=O)c1cc(OC)c(OC)cc1NC(=O)COc1ccc(C)cc1Br	none
Oc1ccc([C@@H]2Oc3cc(O)cc(O)c3C[C@@H]2O)cc1	EZH2 inh 89.3
O=C(OCc1ccccc1O[C@@H]1O[C@H](CO)[C@@H](O)[C@H](O)[C@H]1O)c1c(O)cccc1O[C@@H]1O[C@H](CO)[C@@H](O)[C@H](O)[C@H]1O	none
CCCC#Cc1cnc2c(c1)C(=O)N([C@@H](C)CO)C[C@@H](C)[C@H](CN(C)C(=O)CN1CCOCC1)O2	none
COc1cccc(CNc2nc3nc(C)c(Cc4ccccc4)c(=O)n3[nH]2)c1	none
Clc1ccc(SCc2csc(-c3ccsc3)n2)cc1	EZH2 inh 63
O=C(CCCCC(=O)N/N=C/c1cc2c(cc1Br)OCO2)NO	none
CCCCCCCC/C=C/CCCCCCCC(=O)NCCc1ccc(O)c(O)c1	EZH2 inh 68
O=C(O)CCCCCC(=O)N/N=C/c1ccc(N(c2ccccc2)c2ccccc2)cc1	EZH2 inh 61
C/C=C/[C@H](CC(=O)N1Cc2ccccc2C[C@H]1CO)[Si](C)(C)c1ccc(OC)cc1	EZH2 inh 57
Cc1ccc(=O)n(-c2ccccc2)c1	none
Cn1c(SCC(=O)Nc2ccc3ccccc3c2)nnc1-c1cc2ccccc2o1	none
CSc1cccc(NC(=O)CSc2ncn(-c3ccccc3)n2)c1	none
Cc1cc(=O)oc2cc(NC(=S)NCc3cccnc3)ccc12	none
Cc1nnc(SCC(=O)NCC2CCCO2)s1 (centres undefined)	none
COc1ccc(-c2nc3ccccc3s2)cc1NC(=S)NC(=O)COc1ccc(C)cc1	none
CN(CC(=O)Nc1cccc(Cl)c1)S(=O)(=O)c1ccc2ccccc2c1	none
COc1ccc2ccc(=O)oc2c1C(OC(C)=O)C(=O)C(C)C (centres undefined)	none
O=C(NO)c1cccc(C(=O)N/N=C/c2ccc3ccccc3c2)c1	none
COc1ccc(C)cc1N(CC(=O)N1CCN(c2cc(Cl)ccc2C)CC1)S(C)(=O)=O	none
O=C(CN(c1ccc(F)cc1)S(=O)(=O)c1ccc2c(c1)OCCO2)N1CCc2ccccc2C1	none
O=C(COc1ccc([N+](=O)[O-])cc1)Nc1ccccc1N1CCN(C(=O)c2ccc(Cl)cc2)CC1	none
C[C@H](CO)N1C[C@H](C)[C@H](CN(C)Cc2ccccc2)Oc2cc(C#CC3CC3)ccc2S1(=O)=O	none
O=C(O)c1cccc(CSc2n[nH]c(-c3ccc(Cl)cc3)n2)c1	none
COc1ccc(C(C)=O)c(O)c1	none
CO[C@@H](CN(C)S(=O)(=O)c1ccc(C)cc1)[C@@H](C)CN(Cc1ccccc1Cl)[C@H](C)CO	EZH2 inh 51
CCCCOC(=O)c1ccc(N)cc1	none
COc1cccc(NC(=O)CSc2nnc(-c3ccccc3)n2-c2ccc(Cl)cc2)c1	none
C[C@@H]1O[C@@H](O[C@@H]2CC[C@@]3(C)C(CC[C@]4(C)C3CC=C3[C@@H]5CC(C)(C)CC[C@]5(C(=O)O[C@@H]5O[C@H](CO)[C@@H](O)[C@H](O)[C@H]5O)CC[C@]34C)[C@]2(C)CO)[C@H](O)[C@H](O[C@@H]2OC[C@@H](O)[C@H](O)[C@H]2O)[C@H]1O (some centres undefined)	none

Screening results: PubChem, Broad Institute
